Most compounds without a hit are left out; they make up all but 2.5% or so of the library.
Rce1 inh – yeast Rce1p protease inhibitors, primary screen, biochemical, fluorescence, cell-free homogeneous; calls only; 0.27% of 290,000 active; yeast membranes, quenched prenylated peptide cleavage fluorescence; CAAX prenyl protease 2 (Saccharomyces cerevisiae (strain ATCC 204508 / S288c)), Q03530;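 active = fall in fluorescence gain of 50% or more versus controls, with final raw signal at or below 3038400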
UBC13 inh – UBC13 polyubiquitin chain formation inhibitors, primary screen, biochemical, TR-FRET, uHTS. Ubiquitin-conjugating enzyme E2 N (Homo sapiens), P61088. inhibition, % at 20 µM. 0.47% of 330,000 active. AID 485273, 2010; in the data active = inhibition above about 45%, passing the limit was not always enough
MEKK2wt PB1 HTS – modulators of MEK5 binding to wildtype MEKK2, primary screen, biochemical, multiplex bead flow cytometry, Alexa488-MEK5. Mitogen-activated protein kinase kinase kinase 2 (Homo sapiens), Q9Y2U5. Alexa488-MEK5 binding to MEKK2 WT; actives lie on both sides. binding response (% of control), % at 10 µM. 1.1% of 290,000 active; in the data active = binding response below about 67% or above about 130%
MEKK3 PB1 HTS – modulators of MEKK3-MEK5 PB1 binding, primary screen, biochemical, wildtype MEKK3, multiplex bead flow cytometry, Alexa488-MEK5; binding response (% of control), % at 10 µM; bead-based flow cytometry, Alexa488-MEK5 binding to MEKK3; actives lie on both sides; 0 = blocked by unlabeled MEK5, 100 = vehicle; Mitogen-activated protein kinase kinase kinase 3 (Homo sapiens), Q99759; 1.4% of 290,000 active;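 active = binding response more than 3 SD above or below the average of its plate-row segment, actives on both sides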;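 note: Alexa488 bead fluorescence after subtracting the streptavidin-only scavenger bead signal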
Target sequence (Q99759 whole entry, looked up): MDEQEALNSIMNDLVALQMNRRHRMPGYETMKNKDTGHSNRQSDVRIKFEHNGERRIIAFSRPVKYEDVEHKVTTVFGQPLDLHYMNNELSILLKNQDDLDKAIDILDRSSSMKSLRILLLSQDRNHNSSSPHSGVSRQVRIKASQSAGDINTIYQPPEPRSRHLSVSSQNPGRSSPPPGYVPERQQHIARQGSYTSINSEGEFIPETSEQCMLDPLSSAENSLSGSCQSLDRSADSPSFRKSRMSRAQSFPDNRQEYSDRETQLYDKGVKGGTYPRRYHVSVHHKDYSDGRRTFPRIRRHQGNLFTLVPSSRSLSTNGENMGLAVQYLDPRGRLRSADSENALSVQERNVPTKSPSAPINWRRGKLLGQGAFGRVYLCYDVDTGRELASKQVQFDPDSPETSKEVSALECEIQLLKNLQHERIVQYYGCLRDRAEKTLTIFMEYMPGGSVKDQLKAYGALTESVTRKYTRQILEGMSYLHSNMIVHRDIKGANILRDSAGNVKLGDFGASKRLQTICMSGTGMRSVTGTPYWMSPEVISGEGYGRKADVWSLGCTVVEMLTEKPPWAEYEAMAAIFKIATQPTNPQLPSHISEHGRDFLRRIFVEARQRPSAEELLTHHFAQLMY
MEKK2mut PB1 HTS – MEK5 binding signal on mutant MEKK2 PB1, primary screen, biochemical, multiplex bead flow cytometry, Alexa488-MEK5; 0.35% of 290,000 active; AID 1530, 2009; Alexa488-MEK5 binding to MEKK2 mutant; percent response, % at 10 µM; in the data active = percent response above about 24%, passing the limit was not always enough
MEKK2wt confirm – modulators of MEK5 binding to wildtype MEKK2, confirmation, biochemical, single concentration, multiplex bead flow cytometry | shares compounds with MEKK3 PB1 HTS | Alexa488-MEK5 binding to MEKK2 WT; actives lie on both sides | binding response (% of control), % at 10 µM | 2.4% of 5,900 active | AID 1892, 2009; in the data active = binding response below about 16% or above about 210%; inactive = in between
MEKK2mut confirm – mutant MEKK2 PB1-MEK5 binding signal retest – biochemical, single concentration, multiplex bead flow cytometry, confirmation. 2% of 5,900 active. AID 1893, 2009. shares compounds with MEKK3 PB1 HTS. Alexa488-MEK5 binding to MEKK2 mutant. percent response, % at 10 µM; in the data active = percent response mostly above about 71%, no sharp cut-off; inactive = mostly below about 38%;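 note: higher means compound restores mutant binding toward wildtype level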
MEKK3-MEK5 inh – MEKK3 wild-type PB1 binding to MEK5, inhibitors, confirmation, biochemical, bead multiplex flow cytometry, single concentration, wildtype | binding response (% of control), % at 10 µM | shares compounds with MEKK3 PB1 HTS | AID 1894, 2009 | Alexa488-MEK5 binding to MEKK3; hits give low values | 1.8% of 5,900 active;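 active = binding response below 72% of control, or above a set upper limit, though filed actives all read lower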;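 note: lower values mean stronger disruption of MEK5 binding to MEKK3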
Numbers stand for hits; – = inactive; · = not tested or not shown; [ ] = remark or other dose.

SMILES | Rce1 inh | UBC13 inh | MEKK2wt PB1 HTS | MEKK3 PB1 HTS | MEKK2mut PB1 HTS | MEKK2wt confirm | MEKK2mut confirm | MEKK3-MEK5 inh
N#Cc1c(C(F)(F)F)cc(-c2ccc(F)cc2)nc1SCC(=O)O | – | – | – | – | – | · | · | ·
Cc1ccc(OCC(=O)Nc2cccc(S(=O)(=O)N3CCCCCC3)c2)c([N+](=O)[O-])n1 | – | – | – | – | – | · | · | ·
CC(C)(c1ccccc1)c1ccc(OCC(O)CN2CCCC2)cc1 (configuration not stated) | – | – | – | – | – | · | · | ·
Cc1nc2ccccc2c(=O)n1N(c1ccccc1)c1ccccc1 | – | – | – | – | – | · | · | ·
CN1CCN(c2cc(N3CCN(C(=O)c4ccco4)CC3)c3c4c(onc24)-c2ccccc2C3=O)CC1 | – | – | – | – | – | · | · | ·
Cc1cc(NC(=O)/C=C/c2ccccc2Cl)n(-c2nc3ccccc3[nH]2)n1 | – | – | – | 150.0 | – | · | · | ·
CCNCc1cc(Cl)c(OCc2ccccc2)c(OCC)c1 | – | – | – | – | – | · | · | ·
COc1cc(/C=N/NC(=O)C(=O)/C=C2\NC3(CCCC3)Cc3ccccc32)ccc1O | – | – | – | – | – | · | · | ·
Cc1csc(NC(=O)c2ccc(COc3ccccc3)o2)n1 | – | – | – | – | – | · | · | ·
COc1cc(O)c(C(CCN2CCCCC2)c2cc(OC)c(OC)c(OC)c2)c(OC)c1 (configuration not stated) | – | – | – | – | – | · | · | ·
CCOc1ccccc1NC(=O)CCS(=O)(=O)c1ccc(Br)cc1 | – | – | – | 81[inhibitor] | – | – | – | –
COc1cc(CNC2CCCCCCC2)cc(Cl)c1OCC(N)=O | – | – | – | – | – | · | · | ·
CC(C)CCNCC(O)CON=C1c2ccccc2-c2ccccc21 (configuration not stated) | – | – | 161 | – | – | – | – | –
COc1ccc(NC(=O)C23CC4CC(C2)CC(c2ccc(C)cc2)(C4)C3)cc1 | – | – | – | 150 | – | – | – | –
COc1ccc(-c2csc(N(CCCN(C)C)C(=O)c3ccccc3C)n2)cc1 | – | – | 143 | – | – | – | – | –
Cc1ccc(C(=O)N/C(=C\c2ccc(Br)cc2)c2nc(=S)[nH][nH]2)cc1 | – | – | 65.0[inhibitor] | – | – | – | – | –
O=C1OCCN1C(=O)[C@H]1[C@H](c2ccc(F)cc2)C(c2ccc(F)cc2)=NN1c1ccccc1 | – | – | – | – | – | · | · | ·
CCOC(=O)/C=C/c1nc(C(=O)OCC)c(C)c(=O)[nH]1 | – | – | – | 75[inhibitor] | – | – | – | –
CCn1c2ccccc2c2cc(NC(C)=O)ccc21 | – | – | – | – | – | · | · | ·
CCc1ccc(C(=O)NCc2ccc(Cl)cc2)cc1 | – | – | – | 71[inhibitor] | – | – | – | –
CC1=C(C(=O)OC(C)C)C(C2CC=CCC2)NC(=O)N1 (configuration not stated) | – | – | -4.0[inhibitor] | 0.0[inhibitor] | – | – | – | –
CSc1ccccc1OCc1cc(C(=O)N2CCc3[nH]cnc3C2c2ccccn2)no1 (configuration not stated) | – | – | – | – | – | · | · | ·
O=C(COc1ccccc1)OCC(=O)c1ccc(S(=O)(=O)N2CCCCC2)cc1 | · | – | · | · | · | · | · | ·
Cc1cccc(N(C(=O)c2snc(C(N)=O)c2N)C(C)C(=O)NCC2CCCO2)c1 (configuration not stated) | – | – | – | 130 | – | – | – | 70
